High-throughput results as filed in PubChem BioAssay.
G9a block: inhibitors of human histone lysine methyltransferase G9a. G9a H3K9 monomethylation, AlphaScreen, 2 h. Potency, µM (highest dose often 102 µM), without a hit: top-dose activity, negative = inhibition, actives largely listed as inhibitors. 350,000 tested, 8.8% active; note: % is set by controls: 0 for no effect and ±100 for the full control effect; nearly all actives have a fitted effect of over 75% in size
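AlphaScreen detection with an anti-monomethyl H3K9 antibody quantified product after a 2 h room-temperature reaction containing 500 nM biotinylated H3K9 peptide, 20 µM SAM and 20 nM enzyme, which had been preincubated 15 min with compound.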
BAZ2B inh: BAZ2B (human) inhibition. 360,000 tested, 4.4% active. Potency, µM (doses to about 114 µM), without a hit: at the highest dose activity change, negative = inhibition, hits mostly inhibitors. Q9UIF8. AlphaScreen BAZ2B-H3K14Ac peptide displacement; note: % is set by controls: 0 for no effect and ±100 for the full control effect; nearly all actives have a fitted effect of over 60% in size
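BAZ2B (50 nM) with biotin-H3(5-23)K14Ac peptide (50 nM) in PBS pH 7.4, 0.01% Tween-20, preformed 30 min, then compound 30 min at room temperature; top concentration 110uM. AlphaScreen streptavidin donor/nickel chelate acceptor beads (10 ug/mL final), 20 min dark, signal read.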
PLK1 PBD inh: PLK1 (human) polo-box domain binding inhibition. P53350. 360,000 tested, 2.8% active. AID 720504. Plk1 PBD binding of FITC phosphopeptide, fluorescence polarization. Potency, µM, without a hit: max response, negative = inhibition, most hits filed as inhibitors; note: series mostly up to about 57 µM; % is set by controls: 0 for no effect and ±100 for the full control effect; nearly all actives have a fitted effect of over 65% in size
JMJD2A Tudor inh: JMJD2A Tudor domain (human) inhibition | O75164 | AlphaScreen JMJD2A-Tudor / H3K4me3 peptide binding | Potency, µM (doses to about 114 µM), for the others: top-dose activity change, negative = inhibition, usual class: inhibitors | 390,000 tested, 4.4% active | AID 504339; note: % is set by controls: 0 for no effect and ±100 for the full control effect; nearly all actives have a fitted effect of over 50% in size
Target sequence (O75164 whole entry, looked up, the tested form may be a part): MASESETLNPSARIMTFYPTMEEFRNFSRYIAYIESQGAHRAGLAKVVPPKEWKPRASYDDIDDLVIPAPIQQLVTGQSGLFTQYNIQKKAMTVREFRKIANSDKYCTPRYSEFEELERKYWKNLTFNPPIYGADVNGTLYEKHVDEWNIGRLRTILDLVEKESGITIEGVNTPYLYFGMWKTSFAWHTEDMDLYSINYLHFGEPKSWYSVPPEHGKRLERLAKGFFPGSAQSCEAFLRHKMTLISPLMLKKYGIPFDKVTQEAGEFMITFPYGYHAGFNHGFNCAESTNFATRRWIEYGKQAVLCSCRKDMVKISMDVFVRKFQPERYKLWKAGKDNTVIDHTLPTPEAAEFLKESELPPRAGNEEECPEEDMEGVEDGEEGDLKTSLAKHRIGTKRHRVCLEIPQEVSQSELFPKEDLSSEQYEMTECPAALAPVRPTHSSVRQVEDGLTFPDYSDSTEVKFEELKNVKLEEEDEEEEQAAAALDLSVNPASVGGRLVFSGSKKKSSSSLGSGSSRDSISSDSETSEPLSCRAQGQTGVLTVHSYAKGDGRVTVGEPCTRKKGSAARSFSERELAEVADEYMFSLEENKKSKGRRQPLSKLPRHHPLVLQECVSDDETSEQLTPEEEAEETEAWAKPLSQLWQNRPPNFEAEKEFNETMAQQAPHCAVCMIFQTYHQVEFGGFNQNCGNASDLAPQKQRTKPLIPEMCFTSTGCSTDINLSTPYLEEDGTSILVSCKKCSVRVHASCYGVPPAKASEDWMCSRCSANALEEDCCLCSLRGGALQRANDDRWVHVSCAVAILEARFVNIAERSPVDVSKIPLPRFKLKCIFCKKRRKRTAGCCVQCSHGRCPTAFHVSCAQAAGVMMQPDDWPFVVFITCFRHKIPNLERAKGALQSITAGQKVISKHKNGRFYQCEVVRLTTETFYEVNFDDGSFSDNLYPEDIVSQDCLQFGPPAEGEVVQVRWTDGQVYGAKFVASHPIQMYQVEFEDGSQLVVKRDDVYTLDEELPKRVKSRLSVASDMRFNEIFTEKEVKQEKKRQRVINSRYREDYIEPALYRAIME
12-LOX inh: inhibitors of human 12S-lipoxygenase ALOX12. 580,000 tested, 1.1% active. AID 1671190. purified 12hLO, xylenol orange hydroperoxide absorbance. Potency, µM (top dose mostly 108 µM), for inactives: at the top dose activity change, negative = inhibition, actives largely listed as inhibitors. P18054; note: % is set by controls: 0 for no effect and ±100 for the full control effect
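Purified human 12hLO (150 nM final) in 25 mM Hepes, 0.01% Triton X-100, pH 7.0 was preincubated 15 min at room temperature with compound. Then 40 uM arachidonic acid was added, 30 min. Hydroperoxide was read by Fe-XO absorbance ratio 573/405 nm.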
HP1b chromo inh: inhibitors of HP1-beta chromodomain binding to methylated histone tails; AID 540317; 390,000 tested, 0.56% active; AlphaScreen HP1-beta / biotin-H3K9me3 peptide binding; P83916; Potency, µM (doses to about 114 µM), inactives show at the top dose activity change, negative = inhibition, hits mostly inhibitors; note: nearly all actives have a fitted effect of over 70% in size
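Compound inhibition of the preformed complex between 50 nM HP1-beta and 50 nM biotinylated H3K9me3 peptide was read by AlphaScreen. Buffer was PBS pH 7.4 with 0.01% Tween-20. Incubations ran 30 min at room temperature, with 10 ug/mL donor/acceptor beads.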
An asterisk follows results filed as active; ? = inconclusive; . = not tested or not shown; ! = not active in a repeat; [ ] = remark or other dose. Most compounds without a hit are left out; they make up all but 9% or so of the library. Calls come from the whole dose curve; as a rule, active = well fitted curve in the direction sought with a large enough effect; inconclusive = small, poorly fitted or top-dose-only effect, or another doubt; inactive = no such curve, though single readings can be large; an effect the other way counts as inactive or inconclusive. Potency is the fitted concentration of half-maximal effect.

SMILES | G9a block | BAZ2B inh | PLK1 PBD inh | JMJD2A Tudor inh | 12-LOX inh | HP1b chromo inh
O=C(COc1ccc(-c2ccccc2)cc1)N1CCCC1 | 35µM* | ? | -4% | -9% | -14% | 22%
NS(=O)(=O)c1ccc(CCNC(=O)CSc2nc3ccsc3c(=O)n2CC2CCC(C(=O)O)CC2)cc1 (configuration not stated) | 9% | -6% | -3% | 5% | -2% | 30%
CC(CC1C(C#N)=C(N)SC(N)=C1C#N)c1ccccc1 (configuration not stated) | 10µM* | -23% | -16% | 56µM* | ? | 13%
CCCCn1c(/N=C/c2c[nH]c3ccccc23)nc2ccccc21 | 4% | ? | -3% | ? | -26% | -15%
Cc1ccc(C(=O)NCC(=O)OC(C)C(=O)Nc2ccccc2[N+](=O)[O-])s1 (configuration not stated) | . | . | 0% | -3% | 0% | 29%
Cc1ccc(CN(C)C2CCN(C)CC2)cc1 | . | -5% | 24µM* | ? | 1% | 1%
CCc1cccc(NC(=O)CN2C(=O)CCc3cc(S(=O)(=O)N4CCOCC4)ccc32)c1 | 23%[59 µM] | -17% | . | -18% | ? | 11%
CCc1ccc(NC(=O)c2nc(S(=O)(=O)Cc3ccccc3)ncc2Cl)cc1 | ? | -26% | . | . | 14% | .
O=C(O)CC/C(=N\Nc1ccc(Cl)cc1)c1cccs1 | 7% | 5% | -16% | 0% | 0% | 23%
Cc1ccc2cc(C(c3nnnn3Cc3ccccc3)N3CCN(c4ccccc4)CC3)c(=O)[nH]c2c1 (configuration not stated) | ? | ? | -1% | ? | ? | -7%
COc1cccc(-c2sc3ccccc3c2-c2ccc(OCCN3CCCC3)cc2)c1 | . | . | -8% | 45µM* | ? | ?
O=C(CSc1nc2cc(S(=O)(=O)N3CCOCC3)ccc2o1)NCC(F)(F)F | . | . | . | . | 8% | .
COc1ccc(N(CC(=O)N/N=C/c2ccc3c(c2)OCO3)S(=O)(=O)c2ccc(NC(C)=O)cc2)cc1 | 8% | 1% | 27µM* | ? | -8% | ?
CCOC(=O)c1ccc(Nc2c(-c3ccc(N(C)C)cc3)nc3nc[nH]n23)cc1 | 16µM* | ? | . | -34% | -11% | -15%
CCN(CC)CCNC(=O)c1ccc(NC(=O)Cc2cccc(C(F)(F)F)c2)cc1 | . | . | . | . | 45µM* | .
O=C(NC1CC1)C1CCN(S(=O)(=O)c2cc(Cl)ccc2Cl)CC1 | 13µM* | 56µM* | 0% | -2% | -12% | 26%
Cc1cccc2sc(NC(=O)C3CCCN(S(=O)(=O)c4cccc5nonc45)C3)nc12 (configuration not stated) | ? | 2% | 24% | -21% | 13% | 9%
Cc1cccc(OCCCCNCc2ccccc2)c1 | 13µM* | 50µM* | -9% | -11%[11.4 µM] | -5% | ?
Cc1c(CN2CCCC(C)C2)c(O)n(CCO)c(=O)c1C#N (configuration not stated) | . | -5% | 0% | 6% | ? | 29%
COc1ccc(N2CCN(C3(c4ccccc4)C(=O)c4ccccc4C3=O)CC2)cc1 | 8.9µM* | 7.1µM* | . | 8.9µM* | -1% | 13µM*
CC1(c2ccc(OC(F)F)cc2)NC(=O)N(CC(=O)Nc2ccc(F)cc2)C1=O (configuration not stated) | 14% | 2% | -1% | -17% | 9% | -11%
O=C1C2=C(Nc3ccccc3SC2c2c(F)cccc2Cl)c2ccccc21 (configuration not stated) | ? | . | . | 13µM* | 1% | ?
COCCn1c(SCC(=O)OCc2ccccc2)nc2c1c(=O)[nH]c(=O)n2C | 32µM* | -3% | ? | -8% | -8% | 1%
Cc1cccc(C)c1-n1c(C)cc(/C=C2\NC(=O)NC2=O)c1C | ? | 40µM* | 1% | 50µM* | ? | -21%
Cn1c(C(=O)Nc2ccc3c(c2)OCO3)cc2sccc21 | 32µM* | -38% | -10% | ? | ? | -18%
SMILES | G9a block | BAZ2B inh | PLK1 PBD inh | JMJD2A Tudor inh | 12-LOX inh | HP1b chromo inh
Cc1cc(/C=N/NC(=O)c2ccncc2)c(C)n1-c1cccc(C(F)(F)F)c1 | ? | ? | 5% | ? | 30% | ?
COc1ccccc1NS(=O)(=O)c1cc(NC(=O)c2ccccc2[N+](=O)[O-])ccc1N1CCOCC1 | . | . | ? | -21% | ? | -19%[57 µM]
O=C(O)Cc1c[nH]c2ccc(O)cc12 | 24µM*! | . | 5% | -9% | -8% | 30%
CCOc1ccc(NC(=O)CCC(=O)c2ccc(Br)cc2)cc1 | 23% | -38% | 21µM* | -26% | -66% | 0%
Cc1cn([C@H]2C[C@H](O)[C@@H](CNS(=O)(=O)N3CCCC3)O2)c(=O)[nH]c1=O | . | . | 8% | . | 7.9µM* | .
COc1ccc(C2=C(Nc3ccc(C)cc3C)c3ccccc3C2=O)cc1 | ? | -25% | . | 28µM* | ? | -20%
CCOC(=O)c1c(-c2ccc(Cl)cc2)csc1NC(=O)CNCc1ccco1 | -132%[59 µM] | 40µM* | 2% | 45µM* | -1% | ?
CC(C)C[C@H]1COc2cc(NCCCN3CCOCC3)ccc2S(=O)(=O)N1 | . | . | . | . | -65% | .
CC(=O)c1ccc(-n2c(CCC(=O)O)ccc2-c2cccs2)cc1 | 14µM* | ? | -8% | ? | ? | -5%
Cc1ccc(Cl)cc1-c1cc(C(=O)N2CCc3ccccc3C2)[nH]n1 | . | . | -11% | . | 3% | .
Cc1ccc(S(=O)(=O)NC(=O)c2ccc(Br)o2)cc1 | 35µM*! | 1% | 4% | -20% | ? | 35%
CC(=O)c1cccc(OCC(=O)NC2CCCCCC2)c1 | ? | -2% | 2% | 2% | 24% | 41%
COC(=O)c1cc(NC/C=C/c2ccccc2)ccc1N1CCOCC1 | . | . | . | . | -27% | .
Cc1ccc(C(=O)O)cc1NC(=O)C(C)Oc1ccc(C(C)(C)C)cc1 (configuration not stated) | . | . | . | . | 7% | .
CCOC(=O)N1CCN(CC(=O)c2c[nH]c3ccc(F)cc23)CC1 | 50µM* | 4% | . | . | . | .
Cc1ccc2c(=O)cc(C(=O)N3CCC(Cc4ccccc4)CC3)oc2c1 | . | . | . | . | -1% | .
Cc1cc(SCC(=O)N2CCCC2=O)nc2ccccc12 | . | . | ? | -1% | -8% | 57%
O[C@H]1[C@H](NCC2CC2)[C@@H](c2cncnc2)C[C@H]1O | . | . | . | . | 67%[176 µM] | .
CCOC(=O)c1[nH]c(C)c(C(=O)NCc2cccnc2)c1C | 35µM* | 13% | 0% | -16% | 445% | 50%
O=C1/C(=C\c2ccc(O)cc2)SC(=S)N1Cc1ccccc1 | . | 50µM* | 46% | ? | ? | ?
COc1ccc(C(CCNCc2ccc(N(C)C)cc2)c2ccccc2OC)cc1 (configuration not stated) | 14µM* | 10µM* | -19% | 25µM* | ? | 50µM*
O=C(Nc1ccncc1)C1CCN(S(=O)(=O)c2cccs2)CC1 | 9% | -3% | -5% | -2% | -3% | 23%
CN(C)c1ccc(C(=S)NCc2ccco2)cc1 | ? | ? | 19µM* | ? | ? | ?
